Reference: PMC8384837, “Expanding the binding specificity for RNA recognition by a PUF domain”

Columns and labels:
Assay in all cases: yeast three-hybrid, YBZ-1, SC-Leu-His + 0.5 mM 3-AT, 4 days
Settings in all cases: tags: N-Gal4 AD-HA kept; label: inside an RPR1-promoter hybrid RNA with tandem MS2 sites; ssRNA
[1] = target: PUM1 PUF domain R7-RSS (Homo sapiens, UniProt Q14671 828-1176, S1079R;N1080S;E1083S)
Method in brief: (§1)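 Pumilio-1 PUF domain libraries, randomized (NNK) at the three base-contacting residues of each repeat, were co-expressed with matching RNA elements from a centromeric plasmid in strain YBZ-1 (LexA–MS2 coat fusion, HIS3 reporter). Transformants were plated on SC-Leu (input) and SC-Leu-His + 0.5 mM 3-AT (selection) for four days, and repeat regions were PCR-amplified and Illumina-sequenced. The interaction score is the log2 change in variant frequency from input to selection, with pseudocount 1 where absent.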

[2] = target: PUM1 PUF domain R5-KRC (Homo sapiens, UniProt Q14671 828-1176, C1007K;Q1011C)
Method in brief: as §1

[3] = target: PUM1 PUF domain R5-HRS (Homo sapiens, UniProt Q14671 828-1176, C1007H;Q1011S)
Method in brief: as §1

[4] = target: PUM1 PUF domain R7-LYG (Homo sapiens, UniProt Q14671 828-1176, S1079L;N1080Y;E1083G)
Method in brief: as §1

[5] = target: PUM1 PUF domain R4-GMC (Homo sapiens, UniProt Q14671 828-1176, N971G;H972M;Q975C)
Method in brief: as §1

[6] = target: PUM1 PUF domain R4-SPI (Homo sapiens, UniProt Q14671 828-1176, N971S;H972P;Q975I)
Method in brief: as §1

[7] = target: PUM1 PUF domain R4-GNG (Homo sapiens, UniProt Q14671 828-1176, N971G;H972N;Q975G)
Method in brief: as §1

[8] = target: PUM1 PUF domain R4-WAK (Homo sapiens, UniProt Q14671 828-1176, N971W;H972A;Q975K)
Method in brief: as §1

[9] = target: PUM1 PUF domain R8-RHL (Homo sapiens, UniProt Q14671 828-1176, N1122R;Y1123H;Q1126L)
Method in brief: as §1

[10] = target: PUM1 PUF domain R8-PWL (Homo sapiens, UniProt Q14671 828-1176, N1122P;Y1123W;Q1126L)
Method in brief: as §1

[11] = target: PUM1 PUF domain R3-DHR (Homo sapiens, UniProt Q14671 828-1176, C935D;R936H;Q939R)
Method in brief: as §1

[12] = target: PUM1 PUF domain R3-SRH (Homo sapiens, UniProt Q14671 828-1176, C935S;Q939H)
Method in brief: as §1

[13] = target: PUM1 PUF domain R3-KPS (Homo sapiens, UniProt Q14671 828-1176, C935K;R936P;Q939S)
Method in brief: as §1

[14] = target: PUM1 PUF domain R3-LRG (Homo sapiens, UniProt Q14671 828-1176, C935L;Q939G)
Method in brief: as §1

[15] = target: PUM1 PUF domain R1-KSA (Homo sapiens, UniProt Q14671 828-1176, S863K;R864S;Q867A)
Method in brief: as §1

[16] = target: T1, PUM1 PUF domain R6-VYE (Homo sapiens, UniProt Q14671 828-1176, N1043V;Q1047E)
T1 sequence: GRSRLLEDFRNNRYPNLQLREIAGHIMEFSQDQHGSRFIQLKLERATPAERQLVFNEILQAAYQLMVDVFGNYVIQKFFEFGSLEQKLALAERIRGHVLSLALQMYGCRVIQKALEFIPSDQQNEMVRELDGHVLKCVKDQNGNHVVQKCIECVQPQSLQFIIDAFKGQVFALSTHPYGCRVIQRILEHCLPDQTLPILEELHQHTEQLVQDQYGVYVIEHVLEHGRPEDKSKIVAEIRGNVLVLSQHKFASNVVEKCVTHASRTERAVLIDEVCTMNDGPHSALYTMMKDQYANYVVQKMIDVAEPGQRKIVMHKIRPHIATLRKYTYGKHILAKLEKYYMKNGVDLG
Method in brief: as §1

[17] = target: PUM1 PUF domain R5-WWW (Homo sapiens, UniProt Q14671 828-1176, C1007W;R1008W;Q1011W)
Method in brief: as §1

[18] = target: PUM1 PUF domain R5-SVT (Homo sapiens, UniProt Q14671 828-1176, C1007S;R1008V;Q1011T)
Method in brief: as §1

[19] = target: PUM1 PUF domain R3-YRQ (Homo sapiens, UniProt Q14671 828-1176, C935Y)
Method in brief: as §1

[20] = target: PUM1 PUF domain R3-FCL (Homo sapiens, UniProt Q14671 828-1176, C935F;R936C;Q939L)
Method in brief: as §1

PUM1 PUF domain R5-KRC, sequence (Q14671 828-1176 C1007K/Q1011C): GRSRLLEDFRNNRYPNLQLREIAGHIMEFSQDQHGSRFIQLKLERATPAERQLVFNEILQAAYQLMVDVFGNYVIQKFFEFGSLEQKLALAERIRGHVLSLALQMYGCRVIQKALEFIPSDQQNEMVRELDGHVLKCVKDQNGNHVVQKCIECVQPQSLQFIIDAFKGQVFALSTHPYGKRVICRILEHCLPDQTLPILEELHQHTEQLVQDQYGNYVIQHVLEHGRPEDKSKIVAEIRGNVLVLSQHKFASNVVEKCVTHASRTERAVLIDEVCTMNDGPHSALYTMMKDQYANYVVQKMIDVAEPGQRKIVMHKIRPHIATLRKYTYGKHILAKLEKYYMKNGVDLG
PUM1 PUF domain R4-GNG, sequence (Q14671 828-1176 N971G/H972N/Q975G): as the sequence (Q14671 828-1176 C1007K/Q1011C) above, with N144G, H145N, Q148G, K180C, C184Q counted along it
PUM1 PUF domain R5-HRS, sequence (Q14671 828-1176 C1007H/Q1011S): as the sequence (Q14671 828-1176 C1007K/Q1011C) above, with K180H, C184S counted along it

Sequence: GGCUAGAACUAGUGGAUCCCCCGGCGCCCGGCGGCUCGAGCCCGGGUAAGUUUAAAUAGUCUGCAUGCCGCCGGGCGCCAUGCCUGCAGGUCGACUCUAGAAAACAUG
- binding signal [1]: 2.76 log2 enrichment (interaction score)

Sequence: GGCUAGAACUAGUGGAUCCCCCGGCGCCCGGCGGCUCGAGCCCGGGUAAGUGUCAAUAGUCUGCAUGCCGCCGGGCGCCAUGCCUGCAGGUCGACUCUAGAAAACAUG
- binding signal [2]: 3.63 log2 enrichment (interaction score)
- binding signal [3]: 2.88 log2 enrichment (interaction score)

Sequence: GGCUAGAACUAGUGGAUCCCCCGGCGCCCGGCGGCUCGAGCCCGGGUAAGUCUAAAUAGUCUGCAUGCCGCCGGGCGCCAUGCCUGCAGGUCGACUCUAGAAAACAUG
- binding signal [4]: 2.93 log2 enrichment (interaction score)
- binding signal [1]: 1.34 log2 enrichment (interaction score)

Sequence: GGCUAGAACUAGUGGAUCCCCCGGCGCCCGGCGGCUCGAGCCCGGGUAAGUGUAUAUAGUCUGCAUGCCGCCGGGCGCCAUGCCUGCAGGUCGACUCUAGAAAACAUG
- binding signal [5]: 3.12 log2 enrichment (interaction score)
- binding signal [6]: 2.21 log2 enrichment (interaction score)
- binding signal [7]: 3.28 log2 enrichment (interaction score)
- binding signal [8]: 2.71 log2 enrichment (interaction score)

Sequence: GGCUAGAACUAGUGGAUCCCCCGGCGCCCGGCGGCUCGAGCCCGGGUAAGUGUAAAUAGUCUGCAUGCCGCCGGGCGCCAUGCCUGCAGGUCGACUCUAGAAAACAUG
- binding signal [9]: 3.23 log2 enrichment (interaction score)
- binding signal [10]: 2.93 log2 enrichment (interaction score)
- binding signal [2]: 2.12 log2 enrichment (interaction score)
- binding signal [7]: 1.49 log2 enrichment (interaction score)
- binding signal [11]: 3.23 log2 enrichment (interaction score)
- binding signal [12]: 4.37 log2 enrichment (interaction score)

Sequence: GGCUAGAACUAGUGGAUCCCCCGGCGCCCGGCGGCUCGAGCCCGGGUAAGUGUAAUUAGUCUGCAUGCCGCCGGGCGCCAUGCCUGCAGGUCGACUCUAGAAAACAUG
- binding signal [13]: 3.86 log2 enrichment (interaction score)
- binding signal [14]: 0.54 log2 enrichment (interaction score)

Sequence: GGCUAGAACUAGUGGAUCCCCCGGCGCCCGGCGGCUCGAGCCCGGGUAAGUGUAAAUCGUCUGCAUGCCGCCGGGCGCCAUGCCUGCAGGUCGACUCUAGAAAACAUG
- binding signal [15]: 3.27 log2 enrichment (interaction score)

Sequence: GGCUAGAACUAGUGGAUCCCCCGGCGCCCGGCGGCUCGAGCCCGGGUAAGUGUACAUAGUCUGCAUGCCGCCGGGCGCCAUGCCUGCAGGUCGACUCUAGAAAACAUG
- binding signal [6]: 0.54 log2 enrichment (interaction score)
- binding signal [7]: 2.39 log2 enrichment (interaction score)

Sequence: GGCUAGAACUAGUGGAUCCCCCGGCGCCCGGCGGCUCGAGCCCGGGUAAGUGGAAAUAGUCUGCAUGCCGCCGGGCGCCAUGCCUGCAGGUCGACUCUAGAAAACAUG
- binding signal [16]: 2.43 log2 enrichment (interaction score)

Sequence: GGCUAGAACUAGUGGAUCCCCCGGCGCCCGGCGGCUCGAGCCCGGGUAAGCGUAAAUAGUCUGCAUGCCGCCGGGCGCCAUGCCUGCAGGUCGACUCUAGAAAACAUG
- binding signal [9]: 5.48 log2 enrichment (interaction score)
- binding signal [10]: 3.61 log2 enrichment (interaction score)

Sequence: GGCUAGAACUAGUGGAUCCCCCGGCGCCCGGCGGCUCGAGCCCGGGUAAGUGUGAAUAGUCUGCAUGCCGCCGGGCGCCAUGCCUGCAGGUCGACUCUAGAAAACAUG
- binding signal [17]: 3.25 log2 enrichment (interaction score)
- binding signal [2]: 1.03 log2 enrichment (interaction score)
- binding signal [18]: 3.92 log2 enrichment (interaction score)
- binding signal [3]: 0.46 log2 enrichment (interaction score)

Sequence: GGCUAGAACUAGUGGAUCCCCCGGCGCCCGGCGGCUCGAGCCCGGGUAAGUGUAAGUAGUCUGCAUGCCGCCGGGCGCCAUGCCUGCAGGUCGACUCUAGAAAACAUG
- binding signal [19]: 3.31 log2 enrichment (interaction score)
- binding signal [20]: 4.28 log2 enrichment (interaction score)
- binding signal [14]: 3.85 log2 enrichment (interaction score)

Sequence: GGCUAGAACUAGUGGAUCCCCCGGCGCCCGGCGGCUCGAGCCCGGGUAAGUGUUAAUAGUCUGCAUGCCGCCGGGCGCCAUGCCUGCAGGUCGACUCUAGAAAACAUG
- binding signal [2]: 3.89 log2 enrichment (interaction score)
- binding signal [3]: 4.01 log2 enrichment (interaction score)

Sequence: GGCUAGAACUAGUGGAUCCCCCGGCGCCCGGCGGCUCGAGCCCGGGUAAGUGAAAAUAGUCUGCAUGCCGCCGGGCGCCAUGCCUGCAGGUCGACUCUAGAAAACAUG
- binding signal [16]: 7.22 log2 enrichment (interaction score)
